The text below walks through data of PMC4336329 (PLoS ONE, 2015).

About 14,000 (4.5%) of roughly 310,000 compounds showed an effect of 50% or more. The effect is printed as a negative number. What follows is part of a selection rich in strong results, with near analogues and random picks from the rest.
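Note: peak tail current of the secondary pulse compared with the same well before compound.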

Sequence of human ether-à-go-go-related gene (hERG) potassium channel (Q12809 whole entry, looked up): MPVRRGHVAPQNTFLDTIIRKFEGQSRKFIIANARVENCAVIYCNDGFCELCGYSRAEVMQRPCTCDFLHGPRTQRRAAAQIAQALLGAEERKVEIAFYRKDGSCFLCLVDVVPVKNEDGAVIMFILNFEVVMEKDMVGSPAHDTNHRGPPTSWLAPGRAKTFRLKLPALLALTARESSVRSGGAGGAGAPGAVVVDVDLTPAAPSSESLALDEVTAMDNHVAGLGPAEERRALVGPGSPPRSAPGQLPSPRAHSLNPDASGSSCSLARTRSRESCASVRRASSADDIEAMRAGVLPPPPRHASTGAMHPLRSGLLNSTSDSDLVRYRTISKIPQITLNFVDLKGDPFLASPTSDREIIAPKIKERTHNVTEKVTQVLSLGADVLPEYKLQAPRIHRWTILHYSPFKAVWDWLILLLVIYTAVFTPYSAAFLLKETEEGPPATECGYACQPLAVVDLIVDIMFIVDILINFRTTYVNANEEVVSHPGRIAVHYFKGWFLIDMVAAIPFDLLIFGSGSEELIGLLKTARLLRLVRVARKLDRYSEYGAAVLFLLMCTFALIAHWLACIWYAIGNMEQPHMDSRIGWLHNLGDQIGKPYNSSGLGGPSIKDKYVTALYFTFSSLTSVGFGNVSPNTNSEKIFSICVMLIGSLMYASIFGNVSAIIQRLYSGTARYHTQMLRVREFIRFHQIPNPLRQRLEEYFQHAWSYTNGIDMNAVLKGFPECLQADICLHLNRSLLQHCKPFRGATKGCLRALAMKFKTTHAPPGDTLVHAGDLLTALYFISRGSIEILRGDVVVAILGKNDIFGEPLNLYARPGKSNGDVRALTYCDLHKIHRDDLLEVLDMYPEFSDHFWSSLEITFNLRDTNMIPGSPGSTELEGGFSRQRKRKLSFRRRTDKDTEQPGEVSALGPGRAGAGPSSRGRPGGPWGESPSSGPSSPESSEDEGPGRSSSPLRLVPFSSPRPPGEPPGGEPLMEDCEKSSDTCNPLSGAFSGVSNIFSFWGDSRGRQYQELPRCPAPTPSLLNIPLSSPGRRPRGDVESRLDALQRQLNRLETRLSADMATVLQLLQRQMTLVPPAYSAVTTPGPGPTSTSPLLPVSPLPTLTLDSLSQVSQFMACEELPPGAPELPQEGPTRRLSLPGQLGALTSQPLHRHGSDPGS

The test addresses human ether-à-go-go-related gene (hERG) potassium channel (human, UniProt Q12809). Description: primary screen, population patch clamp on CHO cells stably expressing hERG; higher = less effect of the substance.
In the case of `C[N+]1(CC(=O)OCCCC2CCCCC2)CCCC1.[I-]`, the “hERG current change (%, negative = inhibition) at 10uM” value is given as -8.31%.

With `O=C(OC(C(=O)NCc1cccs1)c1ccccc1F)c1ccco1` (stereo not shown), the “hERG current change (%, negative = inhibition) at 10uM” value is 20.5%. On to `COc1ccc(NC(=O)c2ccccc2NC(=O)CN2CCCCCC2)cc1`, for which the “hERG current change (%, negative = inhibition) at 10uM” value is reported as 8.82%. The value for `CCOc1ccc(/C=C/[N+](=O)[O-])c2ccccc12` was -8.67%; that for `CCCN1CNC(=S)N(CCc2ccccc2)C1` was 8.83%; that for `CCCCc1cc(=O)oc2cc(C)cc(OCC(=O)NCC3CCC(C(=O)O)CC3)c12` (stereo not shown) was -1.21%. For `C=CCn1c(=N)c(C(=O)NCCCOC)cc2c(=O)n3ccccc3nc21`, the “hERG current change (%, negative = inhibition) at 10uM” value is listed as -60.1%.

`Cl.N=c1sccn1CC(=O)N1CCc2ccccc21`: the “hERG current change (%, negative = inhibition) at 10uM” value worked out at -8.84%.

Regarding `O=C(CSc1ccc2nnc(-c3ccccn3)n2n1)NCc1ccco1`, the “hERG current change (%, negative = inhibition) at 10uM” value is -63.1%.

On to `CCN(CC)C(=S)Nc1ccc2nc3n(c(=O)c2c1)CCCCC3`, for which the “hERG current change (%, negative = inhibition) at 10uM” value is recorded as -21.8%. On to `Cc1cccc(C)c1NC(=S)N(CCCN1CCCCC1)Cc1ccco1`, for which the “hERG current change (%, negative = inhibition) at 10uM” value was -25.7%. The figure for `COc1ccc(CNC(=O)CNC(C)c2ccc(F)cc2)cc1.O=C(O)C(=O)O` (stereo not shown) is 5.06%; for `CCCNC(=S)Nc1ccc(Oc2ccccc2)cc1` it is -10.8%. The figure for `CCN(CC)CCn1c(NS(=O)(=O)c2ccc(Cl)cc2)nc2ccccc21.Cl` is -69.8%. On to `Cc1cccc(OCCCCc2c(C)n[nH]c2C)c1C`, for which the “hERG current change (%, negative = inhibition) at 10uM” value is 9.64%. The value for `CCCc1c(O)nc(SCc2ccccc2)[nH]c1=O` was 0.68%. The value for `Cc1cccc(CCNS(=O)(=O)c2cc3c(cc2C)NC(=O)CO3)c1` was -34.4%; that for `CC1CCN(CC(=O)Nc2ccc(S(=O)(=O)N3CCC(C)CC3)cc2)CC1.Cl` was -42.8%; that for `COC(=O)c1cc(C#N)c(OC(C)C)nc1C` was -6.52%.

As for `CC(C)(C)c1nnc(NS(=O)(=O)c2ccc([N+](=O)[O-])cc2)s1`, the “hERG current change (%, negative = inhibition) at 10uM” value is reported as 28.3%. The figure for `CCOc1ccc(NS(=O)(=O)c2ccc(NC(=O)C3CCCO3)cc2)cc1` (stereo not shown) is 20.7%; for `COc1ccc(N2CCOCC2)c(NC(=O)c2cccnc2)c1` it is 12.8%; for `CCN1C(=O)C(CC(=O)Nc2ccc(OC)cc2)N(CCc2ccc(OC)cc2)C1=S` (stereo not shown) it is -1.17%.

On to `CCOc1ccc(N(CC(=O)Nc2c(C)n(C)n(-c3ccccc3)c2=O)S(=O)(=O)c2ccc(F)cc2)cc1`, for which the “hERG current change (%, negative = inhibition) at 10uM” value amounted to -17.6%. The figure for `CCN(CC)S(=O)(=O)c1ccc(S(=O)(=O)N2CCN(CCC#N)CC2)cc1` is 8.45%; for `CC1CCN(CCCCOc2ccccc2Br)CC1` it is -48.9%; for `O=C(CN1CCC(c2nc3ccccc3s2)CC1)NCc1ccccc1` it is -67.5%. The value for `Cc1ccc(Sc2ccc(S(=O)(=O)Nc3ccc(CC(=O)O)cc3)cc2)cc1C` was 3.13%.

Regarding `COc1ccc(NC(=O)CSCC(=O)N(C)CC(=O)Nc2ccc(Cl)c(C(F)(F)F)c2)cc1`, the “hERG current change (%, negative = inhibition) at 10uM” value is given as -68.6%. The value for `CC1CCN(C(=O)CCc2ccc(S(=O)(=O)NC(C)(C)C)cc2)CC1` was -5.31%; that for `CCOC(=O)N1CCN(C(=O)c2ccc3c(c2)NC(=O)/C(=C/c2ccccc2)S3)CC1` was -17.8%. On to `Cc1ccccc1-c1nc(CN2CCCC(C(=O)NCCCN3CCOCC3)C2)c(C)o1` (stereo not shown), for which the “hERG current change (%, negative = inhibition) at 10uM” value was -7.84%.

As for `Cc1nc2c3cc(F)ccc3n(Cc3ccccc3F)c2s1`, the “hERG current change (%, negative = inhibition) at 10uM” value came to -5.77%.

Consider `COc1ccc(CCn2c(=N)c(C(=O)NCC3CCCO3)cc3c(=O)n4cccc(C)c4nc32)cc1` (stereo not shown), for which the “hERG current change (%, negative = inhibition) at 10uM” value was -79.7%. As for `Cc1cc(NC(=O)CSc2nc3c(cc2C#N)CCC3)no1`, the “hERG current change (%, negative = inhibition) at 10uM” value is reported as 26.7%.

On to `COc1ccc(CN2CCN(Cc3ccc(OC)c(OC)c3OC)CC2)cc1.O=C(O)C(=O)O`, for which the “hERG current change (%, negative = inhibition) at 10uM” value is listed as -41.3%. `CCOc1ccccc1OCC(=O)NCCc1ccc(S(N)(=O)=O)cc1`: the “hERG current change (%, negative = inhibition) at 10uM” value is given as 10.9%. In the case of `CC(C)(C)C(=O)N1c2ccccc2CCc2ccccc21`, the “hERG current change (%, negative = inhibition) at 10uM” value is on record as -0.0543%.

For the molecule `O=c1cccccc1NCc1ccccc1`, the “hERG current change (%, negative = inhibition) at 10uM” value is on record as -17.3%. `CCOc1ccc(CSC2=NCCN2)cc1[N+](=O)[O-].Cl`: the “hERG current change (%, negative = inhibition) at 10uM” value is listed as -83.5%. The value for `Cc1csc2ncnc(NCCc3ccccn3)c12` was -22.4%; that for `CC(NC(=O)CN1CCN(CC(=O)Nc2ccccc2Cl)CC1)c1ccc(Br)cc1` (stereo not shown) was -75.1%.

For `CCOc1ccc(/C=N/Nc2ccccc2)cc1`, the “hERG current change (%, negative = inhibition) at 10uM” value is given as 17.6%.

For the molecule `OC(CNCCc1ccc(Cl)cc1)COCc1ccco1` (stereo not shown), the “hERG current change (%, negative = inhibition) at 10uM” value was -44.6%.

For the molecule `Cc1ccc(Cl)cc1NC(=O)COC(=O)C1CCCC1`, the “hERG current change (%, negative = inhibition) at 10uM” value is reported as -75.8%.

On to `Cn1c(SCC(=O)N/N=C/c2cc([N+](=O)[O-])ccc2O)nnc1-c1ccccc1`, for which the “hERG current change (%, negative = inhibition) at 10uM” value was 10.5%. The value for `O=C(CCCCCn1c(SCc2ccncc2)nc2ccccc2c1=O)NCc1ccco1` was -86%; that for `O=C(Nc1ccc(C(=O)O)cc1)/C(=C/c1ccc2c(c1)OCO2)NC(=O)c1cccc(Br)c1` was 7.25%; that for `O=C(CSc1nnc(Nc2ccccc2)s1)NCC1CCCO1` (stereo not shown) was -1.51%. On to `COc1ccc(C(=O)Nc2ccc(Cl)cc2F)cc1S(=O)(=O)N1CCCC1`, for which the “hERG current change (%, negative = inhibition) at 10uM” value is -48.1%. The figure for `O=C(CSCc1ccc([N+](=O)[O-])cc1)NC1CC1` is -29.7%; for `C=CCn1c(=O)c2c(nc3n2CC(C)CN3CCc2ccccc2)n(C)c1=O` (stereo not shown) it is -72%. In the case of `CC(=O)c1cc(C#N)c(Oc2ccc(F)cc2)nc1C`, the “hERG current change (%, negative = inhibition) at 10uM” value is 13.7%.

Turning to `c1ccc(-c2csc3nnc(SCc4ccc5c(c4)OCCO5)n23)cc1`, the “hERG current change (%, negative = inhibition) at 10uM” value came out at -3.29%. As for `CCN(CC)C1=CC(=[N+]2CCCC2)CC(C)(C)C1.[I-]`, the “hERG current change (%, negative = inhibition) at 10uM” value is on record as -4.08%. Turning to `CC1CN(c2nc3c(c(=O)n(Cc4ccc(Cl)c(Cl)c4)c(=O)n3C)n2C)CC(C)O1` (stereo not shown), the “hERG current change (%, negative = inhibition) at 10uM” value amounted to -35.7%.

On to `O=C(CCCn1c(SCC(=O)NC2CCCCC2)nc2ccccc2c1=O)NCC1CCCO1` (stereo not shown), for which the “hERG current change (%, negative = inhibition) at 10uM” value was -61.5%. The figure for `Cc1cnc(C)c(N2CCN(Cc3cn(C)nc3-c3cccc(Cl)c3)CC2)n1` is -49.6%; for `C/C(=N\NC(=O)CCCNc1cccc(C)c1)c1ccncc1` it is 0.987%; for `O=C(c1ccccc1)N1CCN(c2ccc(N3CCOCC3)nn2)CC1` it is -1.73%. For the molecule `CC1CCN(CC(=O)n2c3c(c4ccccc42)CCCC3)CC1.Cl`, the “hERG current change (%, negative = inhibition) at 10uM” value was 0.546%.

As for `CCn1nc(C)cc1C(=O)N1CCCC(N(C)CCc2ccc(OC)c(OC)c2)C1` (stereo not shown), the “hERG current change (%, negative = inhibition) at 10uM” value amounted to -16.2%. `CCCCn1c(-c2ccco2)n[nH]c1=S`: the “hERG current change (%, negative = inhibition) at 10uM” value is 16.9%. As for `CCN(C(=O)Cc1c(C(=O)O)n(C)c2ccccc12)c1cc(OC)ccc1OC`, the “hERG current change (%, negative = inhibition) at 10uM” value is 11.9%.

Consider `O=C(c1ccc2c3c(cccc13)CC2)C1CCCN(Cc2ccccn2)C1` (stereo not shown), for which the “hERG current change (%, negative = inhibition) at 10uM” value was found to be -42.5%. Consider `CS(=O)(=O)N(CC(=O)Nc1ccccc1-c1ccccc1)c1ccccc1`, for which the “hERG current change (%, negative = inhibition) at 10uM” value was found to be -0.135%. The figure for `CC1(COS(N)(=O)=O)CCCCC1` is 1.76%; for `CCOC(=O)C1CCCN(Cc2cc(=O)oc3cc(C)ccc23)C1` (stereo not shown) it is -13.6%.

With `CC(=O)Nc1c([N+](=O)[O-])cc(C)c(Cl)c1[N+](=O)[O-]`, the “hERG current change (%, negative = inhibition) at 10uM” value is listed as 6.22%.

Turning to `Cc1cc(C)c(S(=O)(=O)NCCOc2ccccc2)c(C)c1-n1cnnn1`, the “hERG current change (%, negative = inhibition) at 10uM” value is reported as 7.74%. Take `CCOC(=O)C1(CC2CCCCO2)CCN(Cc2cc(F)ccc2-n2cccn2)CC1` (stereo not shown): the “hERG current change (%, negative = inhibition) at 10uM” value is recorded as -57.1%. Regarding `Cc1nn(Cc2ccc(C(=O)N3N=C(C(F)F)CC3(O)C(F)F)o2)c(C)c1[N+](=O)[O-]` (stereo not shown), the “hERG current change (%, negative = inhibition) at 10uM” value was -37.3%.

For the molecule `CC(=O)N1CCc2cc(S(=O)(=O)NC(C(=O)Nc3nc(C)cs3)C(C)C)ccc21` (stereo not shown), the “hERG current change (%, negative = inhibition) at 10uM” value was 8.38%. The value for `CCn1c(SCC(=O)c2c[nH]c3ccccc23)nc2cc(S(=O)(=O)N3CCOCC3)ccc21` was 9.49%; that for `Cl.O=C(Cc1ccc(Cl)cc1)NCCN1CCCC1` was -21.9%. Take `COc1ccc(NC(=O)CN(C)CC(=O)Nc2ccc(Cl)cc2F)cc1`: the “hERG current change (%, negative = inhibition) at 10uM” value is on record as -10.6%. On to `O=C(CN1CCCCC1)NN(Cc1ccccc1)c1ccccc1.O=C(O)C(=O)O`, for which the “hERG current change (%, negative = inhibition) at 10uM” value is listed as -73.3%. The figure for `O=C1Nc2cc(C(=O)NCCCN3CCCC3)ccc2S/C1=C\c1ccccc1` is -51.4%. The figure for `CCN(CC(=O)NCc1ccc(Cl)cc1)S(=O)(=O)c1ccc(F)cc1` is -19.1%. The value for `Cc1ccc(NC(=O)c2cc3ccccc3o2)cc1Cl` was 19.7%; that for `Cc1cc(C)n2cc(CSc3nnnn3-c3ccccc3)nc2n1` was -56.3%; that for `Cc1noc(C)c1CSc1nnc2ccc3ccccc3n12` was -25.1%.

On to `CC1CCN(Cc2nc(-c3ccc(Cl)cc3)no2)CC1`, for which the “hERG current change (%, negative = inhibition) at 10uM” value is on record as 8.57%.

Turning to `O=C(COc1cc(F)ccc1[N+](=O)[O-])Nc1ccc2c(c1)OCO2`, the “hERG current change (%, negative = inhibition) at 10uM” value is 1.25%. For `CCOc1ccc(CCNC(=O)COC(=O)c2ccc(S(=O)(=O)N3CCCC3)cc2)cc1OCC`, the “hERG current change (%, negative = inhibition) at 10uM” value was determined as 25.7%.
